HP1b chromo inh = HTS for Inhibitors of HP1-beta Chromodomain Interactions with Methylated Histone Tails; Chromobox protein homolog 1 (Homo sapiens), P83916; AlphaScreen HP1-beta / biotin-H3K9me3 peptide binding; Potency, µM (highest dose often 114 µM), for inactives: top-dose activity change, negative = inhibition, most hits filed as inhibitors; hit rate 0.56% among 390,000; further: nearly all actives have a fitted effect of over 70% in size
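Compound inhibition of the preformed complex between 50 nM HP1-beta and 50 nM biotinylated H3K9me3 peptide was read by AlphaScreen. Buffer was PBS pH 7.4 with 0.01% Tween-20. Incubations ran 30 min at room temperature, with 10 ug/mL donor/acceptor beads.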
JMJD2A Tudor inh = qHTS Assay for Inhibitors of JMJD2A-Tudor Domain; hit rate 4.4% among 390,000; AlphaScreen JMJD2A-Tudor / H3K4me3 peptide binding; Potency, µM (doses to about 114 µM), for the others: at the top dose activity change, negative = inhibition, most hits filed as inhibitors; AID 504339, 2011; further: on the % scale 0 is the no-effect control and ±100 the full control effect; nearly all actives have a fitted effect of over 50% in size
Sfp inh = qHTS Assay for Inhibitors of Bacillus subtilis Sfp phosphopantetheinyl transferase (PPTase); 4'-phosphopantetheinyl transferase ffp (Bacillus subtilis), Q9F4F7; Biochemical Sfp PPTase activity, qHTS; Potency, µM, inactives show largest response in the series, negative = inhibition, hits mostly inhibitors; hit rate 3.5% among 310,000;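 further: the enzyme is Sfp with the accession as filed and its product quenches rhodamine fluorescence; 0% = enzyme reaction without inhibitor and -100% = no enzyme wells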
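Buffer: 50 mM Hepes-Na pH 7.6, 10 mM MgCl2, 0.01% Nonidet P-40, 0.01% BSA. Enzyme 15 nM, pre-exposed to compound 15 min; substrates then added and fluorescence change tracked over 30 min.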
BAZ2B inh = qHTS Assay for Inhibitors of BAZ2B; Bromodomain adjacent to zinc finger domain protein 2B (Homo sapiens), Q9UIF8; AlphaScreen BAZ2B-H3K14Ac peptide displacement; Potency, µM (top dose mostly 114 µM), for the others: top-dose activity change, negative = inhibition, usual class: inhibitors; hit rate 4.4% among 360,000; AID 504333, 2011; further: on the % scale 0 is the no-effect control and ±100 the full control effect; nearly all actives have a fitted effect of over 60% in size
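Complex of BAZ2B and biotin-H3K14Ac (50 nM apiece) forms over 30 min at RT, then faces library compounds up to 110 uM for another 30 min; AlphaScreen beads added, 20 min dark incubation, luminescence read.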
G9a block = qHTS Assay for Inhibitors of Histone Lysine Methyltransferase G9a; hit rate 8.8% among 350,000; Potency, µM (doses to about 102 µM), inactives show at the highest dose activity, negative = inhibition, most hits filed as inhibitors; Histone-lysine N-methyltransferase EHMT2 (Homo sapiens), Q96KQ7; G9a H3K9 monomethylation, AlphaScreen, 2 h; further: on the % scale 0 is the no-effect control and ±100 the full control effect; nearly all actives have a fitted effect of over 75% in size
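Chemiluminescent proximity detection of H3K9 monomethylation, read after 10 min bead incubation in the dark. Reaction: 20 nM G9a, 500 nM biotin-H3K9 peptide, 20 uM SAM cofactor, 2 h, room temperature, following 15 min enzyme-compound preincubation.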
L3MBTL1 inh = qHTS Assay for the Inhibitors of L3MBTL1; Lethal(3)malignant brain tumor-like protein 1 (Homo sapiens), Q9Y468; AlphaScreen L3MBTL1–H3K9me1 peptide binding; Potency, µM (doses to about 57.1 µM), for inactives: at the top dose activity, negative = inhibition, hits mostly inhibitors; hit rate 0.66% among 230,000; AID 485360, 2010; further: on the % scale 0 is the no-effect control and ±100 the full control effect; nearly all actives have a fitted effect of over 60% in size
Target sequence (Q9Y468 whole entry, looked up): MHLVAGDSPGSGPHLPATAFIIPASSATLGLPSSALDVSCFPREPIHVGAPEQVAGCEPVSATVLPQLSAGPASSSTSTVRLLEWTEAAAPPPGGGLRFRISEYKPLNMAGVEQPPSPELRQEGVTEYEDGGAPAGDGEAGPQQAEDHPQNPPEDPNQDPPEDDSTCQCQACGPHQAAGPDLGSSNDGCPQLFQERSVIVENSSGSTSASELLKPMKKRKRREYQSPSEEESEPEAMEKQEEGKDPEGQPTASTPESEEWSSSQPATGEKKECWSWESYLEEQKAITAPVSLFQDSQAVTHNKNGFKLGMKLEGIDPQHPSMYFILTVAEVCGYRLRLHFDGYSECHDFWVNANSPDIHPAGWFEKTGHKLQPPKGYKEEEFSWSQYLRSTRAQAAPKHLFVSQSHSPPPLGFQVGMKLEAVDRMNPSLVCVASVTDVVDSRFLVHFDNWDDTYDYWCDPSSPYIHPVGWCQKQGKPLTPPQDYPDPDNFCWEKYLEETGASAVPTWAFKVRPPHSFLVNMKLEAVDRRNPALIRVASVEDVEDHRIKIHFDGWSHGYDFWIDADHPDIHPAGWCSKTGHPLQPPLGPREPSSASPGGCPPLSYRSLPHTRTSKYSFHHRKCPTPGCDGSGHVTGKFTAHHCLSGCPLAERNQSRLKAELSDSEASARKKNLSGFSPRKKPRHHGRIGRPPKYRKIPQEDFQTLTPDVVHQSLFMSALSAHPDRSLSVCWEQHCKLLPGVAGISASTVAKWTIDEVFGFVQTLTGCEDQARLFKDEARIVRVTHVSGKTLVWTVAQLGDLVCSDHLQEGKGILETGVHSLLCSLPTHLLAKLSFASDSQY
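First, the protein-peptide complex forms for 30 min at room temperature (L3MBTL1 50 nM, biotinylated H3K9me1 peptide 75 nM). Next, compounds are pin-transferred and incubated 30 min. Finally, AlphaScreen beads are added and read after 30 min.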
The depositor's hits bear a star; ? = inconclusive; nt = not tested or not shown; ! = a repeat was not active; [ ] = another dose, or the depositor's remark. Hits are enriched below; roughly 12% of the tested compounds scored in any of these assays. The call rests on the fitted dose curve; in most records, active means well fitted curve in the direction sought with a large enough effect; inconclusive means small, poorly fitted or top-dose-only effect, or another doubt; inactive means no such curve, though single readings can be large; an effect the other way counts as inactive or inconclusive. Potency means the concentration at half of the fitted maximal effect.

SMILES	HP1b chromo inh	JMJD2A Tudor inh	Sfp inh	BAZ2B inh	G9a block	L3MBTL1 inh
CC(C)c1ccc(NC(=O)c2cc3c(=O)[nH]c4ccccc4c3n2C)cc1	22%	-17%	nt	nt	-13%[59 µM]	nt
CS(=O)(=O)N1N=C(c2ccco2)CC1c1ccco1 (configuration not stated)	20%	-35%	-21%	50µM*	71µM*	?
CCCN(CCC)C(=O)Cn1c(=O)n(-c2ccc(CC)cc2)c(=O)c2ccc(C(=O)NCCc3ccccc3)cc21	26%	4%	nt	nt	6%[59 µM]	nt
Cc1ccc(CN2CCSc3ccc(C(=O)NCc4ccccn4)cc32)cc1	-6%	?	50µM*	?	40µM*	nt
COc1ccc2[nH]c(=O)c(CNc3ccccc3)cc2c1	14%	-28%	50µM*	0%	35µM*	-5%
Cc1cc2c(cc1S(=O)(=O)N(C)C1CCCCC1)OCC(=O)N2	28%	-10%	2%	2%	7%	-4%
CCCNC(=O)c1ccc2snnc2c1	20%	0%	7%	-4%	2%[59 µM]	-1%
COc1ccc2c(c1)NC(c1cc(Cl)cc(Cl)c1O)c1cccn1-2 (configuration not stated)	26%	-16%	4%	-10%	?	1%
COc1ccc(-c2[nH]ncc2N=Nc2cc(C)cc(C)c2)cc1	-17%	-20%[11.4 µM]	16%	?	?	-28%
CCOc1ccc(CCNC(=O)C2CCC(CNS(=O)(=O)c3ccc(Cl)cc3)CC2)cc1OCC (configuration not stated)	12%	-4%	nt	2%	6%[59 µM]	nt
COC(=O)c1sccc1NC(=O)/C=C/c1c(Cl)cccc1Cl	28%	4%	40µM*	8%	13%[12.7 µM]	nt
CCN(CC)S(=O)(=O)c1cccc(C(=O)N/N=C/c2ccccc2OCC(=O)O)c1	0%	?	?	50µM*	22µM*	0%
CCOc1ccc(C(=O)Nc2cccc(C(=O)O)c2)cc1Cl	12%	-3%	8%	-9%	-31%	2%
COc1cc(O)c(C(CCN2CCOCC2)c2ccc(N(C)C)cc2)c(OC)c1 (configuration not stated)	?	45µM*	15%	35µM*	?	nt
C=CCc1ccc(OCC(O)CO)c(OC)c1 (configuration not stated)	20%	-3%	11%	-4%	?	nt
Cc1nccn1CCc1n[nH]c(=S)n1Cc1ccccc1	35%	40µM*	3%	14%	2µM*	-4%
N#Cc1nc(Nc2cc(F)cc(F)c2)c2ncn(C3CCCC3)c2n1	nt	-3%	nt	nt	nt	nt
COCCn1c(C)cc(C2=NNC(=Nc3ccc(Cl)cc3Cl)SC2)c1C	-18%	-34%	56µM*	-36%	?	-1%
O=C1C(NS(=O)(=O)c2cccs2)=C(N2CCN(c3ccccc3)CC2)C(=O)c2ccccc21	?	28µM*	0%	5.6µM*	3.2µM*	nt
COc1ccccc1Nc1ccc(S(=O)(=O)N2CCCCC2)cc1[N+](=O)[O-]	?	10µM*	4%	8.9µM*	?	-1%
O=C(O)CC/C(=C\c1cc([N+](=O)[O-])ccc1Cl)c1nc2ccccc2s1	19%	-17%	3%	-7%	-14%[59 µM]	2%
COc1ccc2[nH]c(=O)c(CN(C(=O)c3ccccn3)C3CCCCC3)cc2c1	-13%	7%	-20%	17%	28µM*	-1%
CCn1nc(-c2ccccc2)c(-c2ccccc2)c(C(=O)Nc2ccccc2C#N)c1=O	35%	-16%	nt	-25%	2%[59 µM]	nt
COc1cccc(-c2n[nH]c(=S)n2Cc2ccco2)c1OC	14%	7.9µM*	-6%	-5%	?	-5%
CC(C)CN1C(=O)c2ccc(C(=O)Nc3ccccc3C(=O)O)cc2C1=O	-4%	22µM*	13%	5%	?	nt
SMILES	HP1b chromo inh	JMJD2A Tudor inh	Sfp inh	BAZ2B inh	G9a block	L3MBTL1 inh
CCc1ccc(CNC(=O)c2sc3ncccc3c2-n2c(C)ccc2C)cc1	14%[57 µM]	-22%	nt	10%	-1%[59 µM]	nt
Cc1ccc(Cn2c(=O)c3cccnc3n(Cc3ccc(C)cc3)c2=O)cc1	16%	-7%	nt	7%	9%[59 µM]	nt
CCn1ccnc1CN(C)Cc1cn(-c2ccc(C)cc2)nc1-c1cccc(C)c1	?	?	?	40µM*	32µM*	-30%
COc1cc2c3c(c1)/C(=C1/SC(NC(C)=O)=NC1=O)C(=O)N3C(C)(C)C=C2C	?	?	35µM*	20µM*	?	-13%
NC(=O)C1CCN(Cc2cccc(OCc3ccccc3)c2)CC1	?	2.5µM*	3%	?	nt	23%
CC(NC(=O)c1ccc(Nc2nc3ccccc3n3nnnc23)cc1)c1ccccc1 (configuration not stated)	25%	-9%	nt	-26%	-12%[59 µM]	nt
Cc1ccc(OCCN2C(=O)S/C(=C\c3ccc(C)o3)C2=O)cc1	10%	-11%	18µM*	?	32µM*	-3%
COc1cc(OC)cc(-c2ncc3ccccn23)c1	?	2.8µM*	-11%	32µM*	7.9µM*	-2%
Cc1ccc(N/N=C/c2cccnc2)cc1	?	?	-15%	?	?	-15%
Cc1cc(N2C(=O)C(O)=C(C(=O)c3cc4ccccc4o3)C2c2ccc([N+](=O)[O-])cc2)no1 (configuration not stated)	6%	-28%	18%	?	45µM*	nt
O=C(CSc1nccn1Cc1ccc(F)cc1)NCc1ccc(F)cc1	14%[57 µM]	-26%	nt	-24%	-19%[59 µM]	nt
CCOc1ccc(NC(=O)CSc2oc(-c3ccco3)nc2S(=O)(=O)c2ccc(Cl)cc2)cc1	69%	-25%	nt	?	-34%[59 µM]	nt
CC(=O)Nc1ccc(S(=O)(=O)NCc2cccn2Cc2cccc(C)c2)cc1	-4%	?	nt	-32%	8%[12.7 µM]	nt
O=c1[nH]cc(S(=O)(=O)Nc2ccc3c(c2)OCO3)c(=O)[nH]1	29%	-27%	nt	-9%	50µM*	-5%
Cc1ccc2c(=O)cc(C(=O)N(Cc3ccc(N(C)C)cc3)C3CCS(=O)(=O)C3)oc2c1 (configuration not stated)	27%	-30%	nt	?	?	nt
COc1ccc(NC(=O)NNC(=O)CCc2ccc(O)c(O)c2)cc1OC	?	28µM*	-27%	-17%	-12%	nt
Cc1sc2nc(CSCC(=O)Nc3c(F)cccc3F)[nH]c(=O)c2c1C	38%	-12%	nt	9%	15%[2.33 µM]	7%
COCCn1c(=N)c(C(=O)NC(C)c2ccccc2)cc2c(=O)n3cc(C)ccc3nc21 (configuration not stated)	35%	13%	nt	-1%	5%[59 µM]	nt

High-throughput results from PubChem.
